In PubChem BioAssay (NCI):
This is part of a sample that, as a whole, favours compounds with a hit. Of some 83,000 tested, about 20% had one in any assay.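 Growth was measured after 48 h exposure to one concentration of compound in 96-well plates. Values under 10 count as active.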

Assays:
Assay in all cases: NCI-60 one-dose screen, 48 h (100 = growth as untreated, 0 = no growth, -100 = all killed)
Conditions in all cases: 10 µM
NCI-H23 lung = tested on: NCI-H23 lung
NCI-H226 lung = tested on: NCI-H226 lung
NCI-H322M lung = tested on: NCI-H322M lung
HOP-62 NSCLC = tested on: HOP-62 NSCLC
NCI-H460 lung = tested on: NCI-H460 lung
HOP-92 NSCLC = tested on: HOP-92 NSCLC
NCI-H522 lung = tested on: NCI-H522 lung
A549/ATCC NSCLC = tested on: A549/ATCC NSCLC
786-0 renal = tested on: 786-0 renal
COLO 205 colon = tested on: COLO 205 colon
DU-145 prostate = tested on: DU-145 prostate
K-562 leukemia = tested on: K-562 leukemia
MALME-3M melanoma = tested on: MALME-3M melanoma
RXF 393 renal = tested on: RXF 393 renal
SF-295 CNS = tested on: SF-295 CNS
SF-539 CNS = tested on: SF-539 CNS
UACC-257 melanoma = tested on: UACC-257 melanoma
M14 melanoma = tested on: M14 melanoma
SF-268 CNS = tested on: SF-268 CNS
MDA-MB-231 breast = tested on: MDA-MB-231 breast

Measured: growth

Cc1ccc(C)n1-c1ccsc1C(=O)NNC(=O)C(Cl)Cl
inactive: NCI-H23 lung 98.4% | NCI-H226 lung 93% | NCI-H322M lung 98.6% | HOP-62 NSCLC 96.6% | NCI-H460 lung 104% | HOP-92 NSCLC 90.5% | NCI-H522 lung 91.9% | A549/ATCC NSCLC 102% | 786-0 renal 101% | COLO 205 colon 120% | DU-145 prostate 109% | K-562 leukemia 97.8% | MALME-3M melanoma 93.2% | RXF 393 renal 114% | SF-295 CNS 101% | SF-539 CNS 102% | UACC-257 melanoma 98.2% | M14 melanoma 106%

CSc1[nH]c(=O)ncc1F
inactive: NCI-H23 lung 101% | NCI-H226 lung 99.7% | NCI-H322M lung 97.8% | HOP-62 NSCLC 109% | NCI-H460 lung 106% | HOP-92 NSCLC 116% | NCI-H522 lung 100% | A549/ATCC NSCLC 93.3% | 786-0 renal 104% | COLO 205 colon 110% | DU-145 prostate 106% | K-562 leukemia 111% | MALME-3M melanoma 97.8% | RXF 393 renal 105% | SF-295 CNS 97.4% | SF-539 CNS 95.7% | UACC-257 melanoma 72.8% | M14 melanoma 103%

c1c(-c2cc(C3CC3)[nH]n2)n[nH]c1C1CC1
inactive: NCI-H23 lung 94.3% | NCI-H226 lung 95.2% | NCI-H322M lung 94.8% | HOP-62 NSCLC 98.6% | NCI-H460 lung 83.4% | HOP-92 NSCLC 89% | NCI-H522 lung 79% | A549/ATCC NSCLC 88.8% | 786-0 renal 94.3% | COLO 205 colon 102% | DU-145 prostate 111% | K-562 leukemia 70.9% | MALME-3M melanoma 92.2% | RXF 393 renal 108% | SF-268 CNS 107% | SF-295 CNS 98% | SF-539 CNS 101% | UACC-257 melanoma 90.8% | M14 melanoma 98.9%

Cc1ccc(N)cc1[N+](=O)[O-]
inactive: NCI-H23 lung 97.1% | NCI-H226 lung 114% | NCI-H322M lung 129% | HOP-62 NSCLC 99.5% | NCI-H460 lung 109% | HOP-92 NSCLC 90% | NCI-H522 lung 94.5% | A549/ATCC NSCLC 100% | 786-0 renal 108% | COLO 205 colon 110% | DU-145 prostate 115% | K-562 leukemia 108% | MDA-MB-231 breast 122% | RXF 393 renal 114% | SF-268 CNS 114% | SF-295 CNS 105% | SF-539 CNS 113% | UACC-257 melanoma 98.7% | M14 melanoma 99.8%

COc1ccccc1C1OC2=Nc3cc(C)c(C)cc3NC2C1=O (stereo unspecified)
inactive: NCI-H23 lung 79% | NCI-H226 lung 21.7% | NCI-H322M lung 80.3% | HOP-62 NSCLC 47.9% | NCI-H460 lung 14.1% | HOP-92 NSCLC 67.7% | NCI-H522 lung 91% | A549/ATCC NSCLC 67.6% | 786-0 renal 14% | COLO 205 colon 79.1% | DU-145 prostate 88% | K-562 leukemia 97.7% | MALME-3M melanoma 80.2% | RXF 393 renal 78.3% | SF-295 CNS 74.8% | SF-539 CNS 91% | UACC-257 melanoma 104% | M14 melanoma 84.2%

COc1cc(OC)c2ccc(=O)oc2c1
inactive: NCI-H23 lung 101% | NCI-H226 lung 114% | NCI-H322M lung 107% | HOP-62 NSCLC 101% | NCI-H460 lung 104% | HOP-92 NSCLC 98.3% | NCI-H522 lung 116% | A549/ATCC NSCLC 97% | 786-0 renal 105% | COLO 205 colon 107% | DU-145 prostate 102% | MALME-3M melanoma 136% | MDA-MB-231 breast 93.4% | RXF 393 renal 123% | SF-268 CNS 102% | SF-295 CNS 100% | SF-539 CNS 106% | UACC-257 melanoma 98.1% | M14 melanoma 115%

O=C(c1ccc(O)cc1)c1ccc(O)cc1
inactive: NCI-H23 lung 106% | NCI-H226 lung 98.1% | NCI-H322M lung 95.3% | HOP-62 NSCLC 97.8% | NCI-H460 lung 108% | HOP-92 NSCLC 98% | NCI-H522 lung 95.8% | A549/ATCC NSCLC 96.9% | 786-0 renal 98.8% | COLO 205 colon 108% | DU-145 prostate 110% | K-562 leukemia 102% | MDA-MB-231 breast 125% | RXF 393 renal 113% | SF-268 CNS 102% | SF-295 CNS 102% | SF-539 CNS 100% | UACC-257 melanoma 96.2% | M14 melanoma 98.7%

CNC(=S)NC(C)(C)C
inactive: NCI-H23 lung 104% | NCI-H226 lung 102% | NCI-H322M lung 98.4% | HOP-62 NSCLC 101% | NCI-H460 lung 113% | HOP-92 NSCLC 83.1% | NCI-H522 lung 98% | A549/ATCC NSCLC 98.3% | 786-0 renal 101% | COLO 205 colon 119% | DU-145 prostate 108% | K-562 leukemia 103% | MALME-3M melanoma 97.1% | RXF 393 renal 112% | SF-295 CNS 104% | SF-539 CNS 99.9% | UACC-257 melanoma 92.7% | M14 melanoma 98.8%

Cc1ccc(C)n1-c1ccsc1C(=O)NNC(=O)CCl
inactive: NCI-H23 lung 85.1% | NCI-H226 lung 80.1% | NCI-H322M lung 99.7% | HOP-62 NSCLC 101% | NCI-H460 lung 101% | HOP-92 NSCLC 97.4% | NCI-H522 lung 79.5% | A549/ATCC NSCLC 96.6% | 786-0 renal 80.4% | COLO 205 colon 122% | DU-145 prostate 105% | K-562 leukemia 96.3% | MALME-3M melanoma 86.7% | RXF 393 renal 101% | SF-295 CNS 103% | SF-539 CNS 101% | UACC-257 melanoma 91.3% | M14 melanoma 77.8%
